The source of these data is PubChem BioAssay (NCI).

“And” between values parts separate entries of the source, which are not always exact repeats. Equal values may be shown once. About 83,000 compounds went through this panel and 20% of them were active in at least one assay; those are over-represented in the sample as a whole.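 Cells were grown in 96-well plates and exposed to the test compound at a single concentration for 48 hours; results are reported as percent growth, with values below 10 considered active.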 The source made the active and inactive calls.

Among the test systems are HOP-92 NSCLC; NCI-H522 lung; A549/ATCC NSCLC; K-562 leukemia; MALME-3M melanoma; SF-268 CNS.
What all share (experiment): NCI-60 one-dose screen, 48 h (100 = growth as untreated, 0 = no growth, -100 = all killed)
Another test has as its system NCI-H23 lung. The following applies: 10 µM unless noted.
A further test has as its system NCI-H226 lung. The following applies: 10 µM unless noted.
The subject of the next test is HOP-62 NSCLC. The following applies: 10 µM unless noted.
In another test the test system is NCI-H460 lung. As to conditions: 10 µM unless noted.
For another test, the system named is 786-0 renal. As to conditions: 10 µM unless noted.
The next test deals with DU-145 prostate. The following applies: 10 µM unless noted.
In the next test the test system is MDA-MB-231 breast. The following applies: 10 µM unless noted.
Another test relates to RXF 393 renal. The following applies: 10 µM unless noted.
The test system of another test is SF-295 CNS. The following applies: 10 µM unless noted.
For the next test, the system named is SF-539 CNS. The following applies: 10 µM unless noted.
A further test concerns UACC-257 melanoma. The following applies: 10 µM unless noted.
The subject of the next test is M14 melanoma. The following applies: 10 µM unless noted.
A further test concerns COLO 205 colon. The following applies: 10 µM unless noted.
In another test the test system is NCI-H322M lung. As to conditions: 10 µM unless noted.

For `COc1cc(/C=C(/C)C[N+](=O)[O-])ccc1O`, the growth in the test with NCI-H23 lung was 98.3% (inactive); in the test on NCI-H226 lung, 104% (inactive); with HOP-62 NSCLC it was 103% (inactive); in the test with NCI-H460 lung, 106% (inactive); with HOP-92 NSCLC (10 µM unless noted) it was 98.4% (inactive); in the test with NCI-H522 lung (10 µM unless noted), 72% (inactive). The growth in the test with A549/ATCC NSCLC (10 µM unless noted) was 85.9% (inactive); in the test on 786-0 renal, 99.5% (inactive); in the test with DU-145 prostate, 101% (inactive); in the test on K-562 leukemia (10 µM unless noted), 69.7% (inactive); in the test with MALME-3M melanoma (10 µM unless noted) it was -12.2% (active); in the test on MDA-MB-231 breast, 89.8% (inactive). For the same molecule, the growth in the test on RXF 393 renal is 91.2% (inactive); with SF-268 CNS (10 µM unless noted) it was 101% (inactive); in the test on SF-295 CNS, 99.3% (inactive); in the test on SF-539 CNS, 105% (inactive); in the test with UACC-257 melanoma, 33.5% (inactive); with M14 melanoma it was 83.2% (inactive).
In the case of `COC(=O)[C@@]12OC[C@]34[C@H]([C@@H](O)[C@@H]1O)[C@@]1(C)[C@H](O)C(=O)C=C(C)[C@@H]1C[C@H]3OC(=O)C(OC(C)=O)[C@@H]24` (some centres undefined), the growth in the test on NCI-H23 lung is -48.7% (active); in the test on NCI-H226 lung, -65.4% (active); in the test on HOP-62 NSCLC, -30.7% (active); in the test with NCI-H460 lung it was -43.4% (active); in the test on HOP-92 NSCLC (10 µM unless noted) it was -44.2% (active); with NCI-H522 lung (10 µM unless noted) it was -60.1% (active). Moreover, the growth was -19.4% (active) in the test with A549/ATCC NSCLC (10 µM unless noted); -38.9% (active) in the test with 786-0 renal; -64.3% (active) with COLO 205 colon; -64.4% (active) with DU-145 prostate; -60% (active) in the test with K-562 leukemia (10 µM unless noted); -70.1% (active) with MALME-3M melanoma (10 µM unless noted). The growth with MDA-MB-231 breast was -39.5% (active); in the test with RXF 393 renal, -63.6% (active); in the test on SF-268 CNS (10 µM unless noted) it was -31.2% (active); in the test with SF-295 CNS, -53.9% (active); with SF-539 CNS, -36.7% (active); with UACC-257 melanoma, -54.4% (active). The growth in the test with M14 melanoma was -84.9% (active).
As to `COc1cc(NS(C)(=O)=O)ccc1Nc1c2ccccc2nc2ccccc12`, the growth in the test on NCI-H226 lung is -8.63% [2.5 µM] (active); in the test on NCI-H322M lung, 83.9% [2.5 µM] (inactive); in the test with HOP-62 NSCLC it was 18.2% [2.5 µM] (inactive); in the test with NCI-H460 lung it was 4.6% [2.5 µM] (active); in the test on HOP-92 NSCLC (2.5 µM), 9.79% (active); in the test on HOP-92 NSCLC (10 µM), 42.5% (inactive) and 10.3% (inactive). Moreover, the growth was 43% (inactive) in the test with NCI-H522 lung (2.5 µM); -47.9% (active) and 4% (active) and 37.2% (inactive) in the test on NCI-H522 lung (10 µM); 28.1% (inactive) with A549/ATCC NSCLC (2.5 µM); 12.9% (inactive) [middle of 4 runs] in the test on A549/ATCC NSCLC (10 µM); -3.06% [2.5 µM] (active) with 786-0 renal; 39.7% [2.5 µM] (inactive) with COLO 205 colon. The growth was -34.4% [2.5 µM] (active) in the test with DU-145 prostate; 29.2% (inactive) with K-562 leukemia (2.5 µM); 0.97% (active) and 16.8% (inactive) and 23.4% (inactive) in the test with K-562 leukemia (10 µM); 43.4% (inactive) in the test on MALME-3M melanoma (2.5 µM); -25.4% (active) and 20.4% (inactive) and 25.4% (inactive) with MALME-3M melanoma (10 µM); 98.2% [2.5 µM] (inactive) with MDA-MB-231 breast. Also, the growth with RXF 393 renal was 6.88% [2.5 µM] (active); in the test on SF-268 CNS (2.5 µM), 35.1% (inactive); with SF-268 CNS (10 µM), 25.1% (inactive) [middle of 4 runs]; with SF-295 CNS it was 3.7% [2.5 µM] (active); in the test with SF-539 CNS it was -34.3% [2.5 µM] (active); in the test with UACC-257 melanoma it was 5.31% [2.5 µM] (active). Further, in the test on M14 melanoma, the growth is 8.39% (active) [middle of 4 runs].
With `COc1ccccc1/C=C\C(=O)c1ccccc1`, the growth with NCI-H23 lung was 79.8% (inactive); in the test with NCI-H226 lung it was 85.8% (inactive); with HOP-62 NSCLC, 85.9% (inactive); with NCI-H460 lung, 59.5% (inactive); in the test with NCI-H522 lung (10 µM unless noted), 39.2% (inactive); with A549/ATCC NSCLC (10 µM unless noted), 96.4% (inactive). The growth with 786-0 renal is 81.9% (inactive); in the test with COLO 205 colon, 111% (inactive); in the test on DU-145 prostate, 94.7% (inactive); with K-562 leukemia (10 µM unless noted) it was 13% (inactive); in the test with MALME-3M melanoma (10 µM unless noted) it was 78.9% (inactive); in the test with MDA-MB-231 breast it was 84.8% (inactive). Besides, the growth in the test with RXF 393 renal is 85.5% (inactive); in the test on SF-268 CNS (10 µM unless noted), 96.1% (inactive); with SF-295 CNS, 94.2% (inactive); with SF-539 CNS, 92.4% (inactive); in the test with UACC-257 melanoma it was 82.2% (inactive); in the test on M14 melanoma, 78.5% (inactive).
In the case of `CN(C)c1ccc(C(=C2C=CC(=[N+](C)C)C=C2)c2ccc(N(C)C)cc2)cc1` (tested in a mixture with another compound), the growth was -60% (active) in the test with NCI-H226 lung; -34.2% (active) with HOP-62 NSCLC; -75.1% (active) in the test on NCI-H460 lung; -66.8% (active) in the test on HOP-92 NSCLC (10 µM unless noted); -47% (active) with NCI-H522 lung (10 µM unless noted); -18.2% (active) in the test with A549/ATCC NSCLC (10 µM unless noted). Moreover, the growth in the test on 786-0 renal was -90.4% (active); in the test with COLO 205 colon it was -97.7% (active); in the test with DU-145 prostate it was -99.4% (active); in the test with K-562 leukemia (10 µM unless noted), -55.3% (active); with MALME-3M melanoma (10 µM unless noted) it was -62.7% (active); with MDA-MB-231 breast, -60.9% (active). In addition, the growth was -70.1% (active) with RXF 393 renal; -92.2% (active) with SF-268 CNS (10 µM unless noted); -45.1% (active) in the test on SF-295 CNS; -94.2% (active) in the test on SF-539 CNS; -67.4% (active) in the test with UACC-257 melanoma; -63.2% (active) in the test with M14 melanoma.
`O=C1OCc2cccc3cccc1c23`: the growth was 91.4% (inactive) in the test on NCI-H226 lung; 119% (inactive) in the test with NCI-H322M lung; 113% (inactive) in the test with HOP-62 NSCLC; 104% (inactive) with NCI-H460 lung; 108% (inactive) in the test with NCI-H522 lung (10 µM unless noted); 78.9% (inactive) in the test on A549/ATCC NSCLC (10 µM unless noted). Moreover, the growth in the test with 786-0 renal is 110% (inactive); with COLO 205 colon it was 115% (inactive); in the test on DU-145 prostate it was 107% (inactive); with K-562 leukemia (10 µM unless noted), 103% (inactive); with MALME-3M melanoma (10 µM unless noted), 107% (inactive); in the test with MDA-MB-231 breast, 111% (inactive). Besides, the growth in the test on RXF 393 renal was 102% (inactive); in the test on SF-268 CNS (10 µM unless noted), 103% (inactive); in the test with SF-295 CNS, 102% (inactive); with SF-539 CNS, 98.4% (inactive); with UACC-257 melanoma, 94.3% (inactive); in the test with M14 melanoma, 103% (inactive).
On to `CC(=O)Nc1cccc2cc(O)ccc12`, for which the growth in the test with NCI-H226 lung is 98.2% (inactive) and 98.1% (inactive) and 102% (inactive); in the test on HOP-62 NSCLC, 100% (inactive) and 93.1% (inactive) and 95.8% (inactive); in the test with NCI-H460 lung it was 114% (inactive) and 103% (inactive) and 105% (inactive); in the test with HOP-92 NSCLC (10 µM unless noted), 64.6% (inactive) and 88.7% (inactive) and 73.6% (inactive); with NCI-H522 lung (10 µM unless noted), 101% (inactive) and 109% (inactive) and 84.1% (inactive); in the test on A549/ATCC NSCLC (10 µM unless noted) it was 118% (inactive) and 111% (inactive) and 98.6% (inactive). The growth with 786-0 renal was 109% (inactive) and 104% (inactive) and 98.9% (inactive); with COLO 205 colon, 106% (inactive) and 110% (inactive) and 104% (inactive); in the test on DU-145 prostate, 118% (inactive) and 110% (inactive) and 111% (inactive); in the test on K-562 leukemia (10 µM unless noted), 108% (inactive) and 113% (inactive) and 99.7% (inactive); in the test on MALME-3M melanoma (10 µM unless noted), 101% (inactive) and 127% (inactive) and 98.3% (inactive); with MDA-MB-231 breast, 102% (inactive) and 95.1% (inactive) and 95.8% (inactive). Besides, the growth in the test with RXF 393 renal is 123% (inactive) and 98% (inactive) and 105% (inactive); with SF-268 CNS (10 µM unless noted), 111% (inactive) and 94.6% (inactive) and 99.6% (inactive); in the test with SF-295 CNS, 84.7% (inactive) and 130% (inactive) and 99% (inactive); in the test on SF-539 CNS, 96.4% (inactive) and 96.8% (inactive) and 98.5% (inactive); with UACC-257 melanoma, 123% (inactive) and 103% (inactive) and 90.3% (inactive); in the test on M14 melanoma, 91.7% (inactive) and 98.2% (inactive).
